Assay [1] relates to Human papillomavirus type 1a protein E7 (residues 44-93). Description: small molecules binding HPV E7 44-93 – biochemical, small-molecule microarray, residues 44-93, 635 nm fluorescence, primary screen (AID 1108).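 Note: E7 fragment applied at 1 µg/mL in TBST for 1 h at 4 C; score combines spot fluorescence with its signal to noise ratio.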 The conditions noted are these: fluorescence 635 nm, higher = more signal.
Assay [2] is described as follows: hepatitis C replication reporter changes, two-sided – Huh7 cells, luciferase reporter, HCV replication inhibitor project, primary screen (AID 1109).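 Note: huh7 hepatoma cells harbouring a luciferase neomycin HCV replicon reporter; luciferase luminescence as measure of HCV replicon replication; test concentration not given here.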 The conditions noted are these: Huh7 HCV replicon luciferase reporter, 48 h; higher = more signal.
Assay [3] deals with Left-right determination factor 2 (Homo sapiens) (UniProt O00292). In words: small molecules binding LEFTY2 protein – biochemical, small-molecule microarray, 635 nm fluorescence scan, primary screen (AID 1110). The conditions noted are these: higher = more signal.
Assay [4] concerns the target Calmodulin-1 (Homo sapiens) (UniProt P0DP23). In words: small molecules binding calmodulin-1 with EGTA – biochemical, small-molecule microarray, Cy5-labelled CALM1, profiling panel (AID 1111).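 Note: labelled calmodulin applied in Tris saline Tween buffer holding calcium plus EGTA and DTT.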 The settings on record: Cy5-CALM1 binding fluorescence, higher = more signal.
Assay [5] has the same target. Description: small molecules binding Ca-loaded calmodulin-1 – biochemical, small-molecule microarray, Cy5-labelled CALM1, plus calcium, artefact control for SMM control-protein annotation, profiling panel (AID 1112).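 Note: score merges spot fluorescence with signal to noise from triplicate slides.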 The settings on record: Cy5-CALM1 binding fluorescence, higher = more signal.
A short description of assay [6]: probe aWnt5a binding to arrayed compounds – biochemical, biotinylated probe, 635/667 nm fluorescence, primary screen (AID 1113).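 Note: score merges 667 nm fluorescence intensity with signal-to-noise per printed feature.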 The settings on record: small-molecule microarray, higher = more signal.
Assay [7] can be described thus: probe aShh binding to arrayed compounds – biochemical, biotinylated probe, 635/667 nm fluorescence, primary screen (AID 1114).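 Note: probe is biotin-labelled aShh protein from a stem cell growth factor screen; measures binding of labelled protein to compounds printed on the slide; score merges feature fluorescence at 667 nm with signal-to-noise.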 The settings on record: small-molecule microarray, higher = more signal.
Assay [8] in a line: probe aNog binding to arrayed compounds – biochemical, biotinylated probe, 635/667 nm fluorescence, primary screen (AID 1115).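 Note: probe is biotinylated aNog protein used at 0.15 µg/mL for 1 h at 4 C; z-score combines 667 nm fluorescence of each spot with its signal to noise.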 The settings on record: small-molecule microarray, higher = more signal.
Assay [9] concerns the target Torsin-1A-interacting protein 1 (Homo sapiens) (UniProt Q5JTV8). In words: compound microarray binding of lysate hLAP1 – cell lysate, small-molecule microarray, COS7 lysate, 635/667 nm fluorescence, primary screen (AID 1116). The settings on record: 635 nm fluorescence, higher = more signal.
For assay [10], the target named is Alpha-bungarotoxin (Bungarus multicinctus) (UniProt P60615). Description: compounds binding labelled alpha-BTX control protein – biochemical, small-molecule microarray, Alexa647 label, 635/667 nm fluorescence, artefact control for SMM control protein annotation, profiling panel (AID 1117). The settings on record: alpha-BTX-A647 binding fluorescence, higher = more signal.

Each structure is given as a SMILES string.

Alpha-bungarotoxin (Bungarus multicinctus), sequence (P60615 whole entry, looked up): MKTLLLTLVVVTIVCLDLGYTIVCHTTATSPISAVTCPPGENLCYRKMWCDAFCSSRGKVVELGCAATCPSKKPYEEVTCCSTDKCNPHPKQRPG
Torsin-1A-interacting protein 1 (Homo sapiens), sequence (Q5JTV8 whole entry, looked up): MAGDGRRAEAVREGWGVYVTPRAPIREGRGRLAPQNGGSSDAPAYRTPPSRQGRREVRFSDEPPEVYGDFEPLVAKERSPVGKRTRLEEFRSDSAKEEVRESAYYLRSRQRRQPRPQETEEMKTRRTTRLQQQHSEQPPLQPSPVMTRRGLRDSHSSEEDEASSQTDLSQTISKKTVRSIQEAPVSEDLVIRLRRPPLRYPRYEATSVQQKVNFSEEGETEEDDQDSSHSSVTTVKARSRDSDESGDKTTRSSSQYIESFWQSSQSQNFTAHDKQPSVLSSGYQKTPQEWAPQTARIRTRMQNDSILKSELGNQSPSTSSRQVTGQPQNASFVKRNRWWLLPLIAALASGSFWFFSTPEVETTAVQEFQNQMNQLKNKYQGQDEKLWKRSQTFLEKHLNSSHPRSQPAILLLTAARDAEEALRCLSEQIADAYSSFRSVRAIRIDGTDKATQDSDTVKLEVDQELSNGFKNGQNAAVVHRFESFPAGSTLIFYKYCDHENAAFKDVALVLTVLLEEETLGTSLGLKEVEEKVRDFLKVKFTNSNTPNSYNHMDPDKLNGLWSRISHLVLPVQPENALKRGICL
Left-right determination factor 2 (Homo sapiens), sequence (O00292 whole entry, looked up): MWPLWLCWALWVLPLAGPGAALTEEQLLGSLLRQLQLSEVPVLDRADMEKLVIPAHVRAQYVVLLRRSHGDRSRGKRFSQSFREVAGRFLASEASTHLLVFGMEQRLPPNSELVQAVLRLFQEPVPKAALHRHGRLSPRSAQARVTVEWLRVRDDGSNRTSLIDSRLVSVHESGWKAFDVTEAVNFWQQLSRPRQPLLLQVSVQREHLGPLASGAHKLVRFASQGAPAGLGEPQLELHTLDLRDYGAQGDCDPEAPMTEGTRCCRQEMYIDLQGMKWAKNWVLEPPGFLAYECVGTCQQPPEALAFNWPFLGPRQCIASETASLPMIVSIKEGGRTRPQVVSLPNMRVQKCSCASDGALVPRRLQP

Turning to `C=CCC(OC(C)=O)[C@@H]1[C@@H](N(Cc2ccc(-c3ccccc3)cc2)C(=O)c2cccc3ccccc23)c2cc(OCCCO)ccc2N1C(=O)c1ccc(-c2ccccc2)cc1` (stereo not given in full), the composite z-score in assay [1] was 0.431; in assay [3] it was -0.351; in [4], 0.468; in [5], 0.553; in assay [6], -0.187; in [7] it was -0.0793. The figures for the composite z-score in assay [8], in assay [9] and in assay [10] were -0.443, 0.951 and 0.445, respectively. Further, in [2], the z-score was -0.133.
For the compound `CO[C@H]1O[C@H](CO)[C@@H](OC(=O)Nc2ccc(Oc3ccccc3)cc2)[C@H](OC(=O)Nc2ccc3c(c2)OCO3)[C@H]1OC(=O)Nc1ccc2c(c1)OCO2`, the composite z-score is 1.3 in assay [1]; 0.467 in [3]; 1.96 in assay [4]; -0.207 in [5]; 0.105 in assay [6]; -0.183 in assay [7]. Also, the composite z-score amounted to 0.414 in assay [8], 1.62 in [9] and 2.13 in [10]. The z-score in assay [2] was -0.289.
Regarding `CCCC[C@@H]1C[C@H]1[C@@H](NC(=O)c1ccco1)c1ccccc1C(F)(F)F`, the composite z-score in [1] was 0.209; in [3], -0.23; in assay [4] it was 1.75; in assay [5] it was 1.2; in assay [6], 0.948; in assay [7], 2.6. The composite z-score in assay [8] worked out at 2.94; in assay [9], 0.58; in [10], 1.84. Further, the z-score in assay [2] is -1.42.
Take `COc1ccc([Si](C)(C)[C@@H]2[C@@H](CCO)O[C@]3(C(=O)N(Cc4ccc(N(C=O)c5ccccc5)cc4)c4ccccc43)[C@H]2C)cc1`: the composite z-score in [1] is 0.121; in [3], 0.0196; in [4] it was 1.32; in [5], 0.973; in assay [6], -0.0203; in assay [7], 0.385. Further, the composite z-score in [8] was 0.286; in [9], 0.419; in assay [10] it was 1.62. Also, the z-score in assay [2] is -4.67.
As to `C=C(CCCC)/C(=C/C[C@H](OC(C)=O)c1ccccc1OCCO)c1cc(C(=O)OC)ccc1OC`, the composite z-score was 0.0187 in assay [1]; -0.264 in [3]; -0.621 in assay [4]; -0.803 in [5]; -0.12 in assay [6]; 0.0048 in assay [7]. In addition, the composite z-score in [8] is -0.0184; in assay [9] it was 0.233; in [10], 0.439. In assay [2], this compound came in with a z-score of -2.06.
For `CC(C)NC(=O)[C@@H]1c2ccccc2C(=O)N(C2Cc3ccccc3C2)[C@H]1c1ccc(CO)cc1`, the composite z-score in [1] was 1.41; in assay [3], 0.25; in [4] it was 0.344; in assay [5] it was -0.225; in assay [6] it was 0.0142; in assay [7] it was -0.366. Besides, the composite z-score is -0.449 in [8], 0.724 in [9] and 0.399 in assay [10]. Also, the z-score in [2] was -1.31.
In the case of `COc1cc2c(cc1OC)CN(C(=O)[C@@H]1[C@H]3C(=O)O[C@H](c4ccccc4)[C@H](c4ccccc4)N3[C@H](c3ccccc3OCCO)[C@@]13C(=O)Nc1ccc(C#CCCO)cc13)CC2`, the composite z-score in [1] was 1.35; in [3], 0.268; in [4], 1.16; in assay [5], 0.104; in [6], -0.133; in assay [7], 0.292. Moreover, the composite z-score in [8] stood at 1.16; in assay [9], 2.22; in assay [10] it was 1.49. In addition, the z-score in assay [2] is -2.36.
Take `CCOC(=O)C[C@H]1[C@H](OC(=O)c2ccc(C(=O)c3ccccc3)cc2)[C@@H](NC(=O)c2ccccc2)c2cc(OCCCO)ccc2N1C(=O)Cc1ccc(OC)cc1`: the composite z-score in [1] is 0.525; in assay [3], 0.366; in assay [4] it was 0.0941; in [5] it was -0.222; in [6], -0.107; in assay [7], -0.195. Also, the results for the composite z-score in [8], in assay [9] and in [10] were -0.205, 0.738 and 0.178, respectively. The z-score in assay [2] was -0.283.
Take `O=C(c1ccccc1)N1C(=O)[C@@]2(Cc3ccccc31)N=C(c1ccc(OCCCO)cc1)O[C@H]2c1ccccc1`: the composite z-score is 1.03 in assay [1]; 0.643 in [3]; 0.661 in assay [4]; -0.502 in [5]; 0.0919 in assay [6]; -0.369 in assay [7]. Besides, the composite z-score is 1.57 in [8], 1.61 in assay [9] and 0.902 in assay [10]. In [2], this compound gave a z-score of -2.77.
Regarding `O=C1C2C=CC(C(O)c3cc(C(F)(F)F)cc(C(F)(F)F)c3)N(n3cnnc3)C2C(=O)N1Cc1ccccc1` (stereo not given), the composite z-score in [1] is 1.11; in [3], -0.63; in [4], 0.538; in assay [5], -0.374; in assay [6], -0.0161; in assay [7] it was 0.14. Further, the composite z-score was 0.705 in assay [8], -0.133 in [9] and -0.0735 in [10]. The z-score in [2] was -0.418.
For the compound `CO[C@H]1O[C@H](CO)[C@@H](OC(=O)Nc2ccc(C(F)(F)F)cc2)[C@H](OC(=O)Nc2ccc3c(c2)OCO3)[C@@H]1OC(=O)Nc1ccc2c(c1)OCO2`, the composite z-score is 0.335 in [1]; 0.819 in [3]; 0.784 in assay [4]; -0.764 in assay [5]; 0.101 in assay [6]; 0.221 in assay [7]. In addition, the composite z-score in assay [8] was found to be 1.71; in assay [9] it was 1.34; in assay [10], 0.943. This compound also returned a z-score in assay [2] of -2.44.
Regarding `CC(C)N1C(=O)c2ccccc2[C@](C)(C(=O)NCCN2CCOCC2)[C@@H]1c1ccc(CO)cc1`, the composite z-score in [1] is 0.416; in [3], -1.03; in assay [4] it was -0.454; in assay [5] it was 0.23; in [6], -0.139; in assay [7], -0.206. Further, the composite z-score in assay [8] is -0.213; in assay [9], 0.143; in [10] it was 0.0722. The compound further returned a z-score in [2] of -0.366.
In the case of `COC(=O)[C@@]1(CCC(=O)OC(C)(C)C)N=C(c2ccc(OCCCO)cc2)O[C@H]1c1ccccc1N=[N+]=[N-]`, the composite z-score in assay [1] is 0.799; in assay [3] it was -0.0736; in [4] it was 1.17; in assay [5], 0.356; in assay [6] it was 0.0101; in [7], 0.178. In addition, the composite z-score in [8] is -0.193; in assay [9], 1.06; in [10], 0.654. The z-score in assay [2] was -1.85.
On to `COc1ccc(C#Cc2ccc3c(c2)[C@]2(C(=O)N3)[C@H](C(=O)Nc3nc4ccccc4s3)[C@H]3C(=O)O[C@H](c4ccccc4)[C@H](c4ccccc4)N3[C@@H]2c2ccc(O)cc2)cc1`, for which the composite z-score in assay [1] was 1.42; in [3], 0.653; in assay [4] it was 1.7; in [5], 0.782; in assay [6], 0.383; in assay [7] it was 1.3. In addition, the composite z-score in assay [8] was 2.23; in assay [9] it was 0.934; in assay [10] it was 1.66. In assay [2], this compound showed a z-score of -1.04.
For `CCCC[C@@H]1C[C@H]1[C@@H](NC(=O)C(C)(C)C)c1ccc(C(F)(F)F)cc1`, the composite z-score in [1] was 0.946; in assay [3] it was -1.61; in assay [4], 1.18; in assay [5], 1.3; in assay [6], -0.203; in assay [7], 0.102. The values for the composite z-score in assay [8], in [9] and in assay [10] were 1.52, 0.473 and -0.0729, respectively. Moreover, in assay [2], the z-score is -1.71.
On to `C=CCN1C(=O)[C@]2(O[C@H](CCn3cc([C@H](O)c4ccccc4)nn3)[C@@H]([Si](C)(C)c3ccc(OC)cc3)[C@@H]2C)c2ccccc21`, for which the composite z-score in [1] is -1.22; in assay [3], -0.901; in assay [4] it was -0.525; in [5], 0.227; in [6], -0.124; in assay [7], -0.0146. Further, the composite z-score in assay [8] is -0.223; in [9], -0.252; in assay [10], -1.56. For the same compound, the z-score in assay [2] was -2.71.

(Values after PubChem BioAssay.)
